Laboratory results as given in ChEMBL document CHEMBL1961873, “Compounds: GSK PKIS; Assays: Nanosyn kinase panel” (2012).

The compounds below were run against Dual specificity tyrosine-phosphorylation-regulated kinase 1A (Homo sapiens) (UniProt Q13627). Settings: at 1 µM.
For Cc1ccc(C(=O)NC2CC2)cc1-c1ccc2[nH]ncc2c1, the inhibition was 2.6%. Work on OCc1ccc(-c2nc(-c3ccccn3)c(-c3ccc4c(c3)OCO4)[nH]2)cc1 yielded an inhibition of 4.86%. CC(C)c1ccc2c(c1)NC(=O)/C2=N/Nc1ccc(S(N)(=O)=O)cc1 gave an inhibition of 2.99%. Work on CN(C)C(=O)O[C@@H]1CN[C@@H](C#Cc2cc3ncnc(Nc4ccc(OCc5cccc(F)c5)c(Cl)c4)c3s2)C1 yielded an inhibition of 2.08%. In the case of COc1cccc(-n2nc(C)c3c(N/N=C(\C)c4ccncc4)ncnc32)c1, the inhibition is reported as 11%. COC(=O)c1ccc2c(c1)C(=Cc1cc(Br)c(O)c(Br)c1)C(=O)N2 showed an inhibition of 61.9%. Work on Oc1cccc(-c2nc(-c3ccccc3)[nH]c2-c2ccncc2)c1 yielded an inhibition of 8.77%. For NS(=O)(=O)c1ccc(N/N=C2\C(=O)Nc3ccc(Cl)cc32)cc1, the inhibition was 6.73%. Work on COC(=O)Nc1nc2cc(Oc3ccc(NC(=O)Nc4cccc(Br)c4)cc3)ccc2[nH]1 yielded an inhibition of 2.3%. For COC(=O)c1cncc(/C=C/c2c(C)cc(O)cc2C)c1, the inhibition was 7.4%. COc1cc(/C=N/Nc2ncnc3c2cnn3C(C)C)ccc1O gave an inhibition of 8.18%. Compound CCS(=O)(=O)c1ccc(OC)c(Nc2nccc(N(C)c3ccc4c(C)n[nH]c4c3)n2)c1 has an inhibition of 3.45%. [O-][S+]1CCN(Cc2ccc(-c3ccc4ncnc(Nc5ccc(OCc6ccccc6)c(Cl)c5)c4c3)o2)CC1 gave an inhibition of 2.81%. With c1ccc(Cc2nc3ccc(Nc4ncnc5ccccc45)cc3[nH]2)cc1 the inhibition was 9.77%. CCS(=O)(=O)c1ccc(OC)c(Nc2ncc(-c3cccc(OC)c3)o2)c1 showed an inhibition of 41.4%. For CCn1c(-c2nonc2N)nc2ccc(F)cc21, the inhibition was 10.8%. Compound CN(C)c1cc2c(Nc3ccc4c(cnn4Cc4ccccc4)c3)ncnc2cn1 has an inhibition of 6.83%. COc1cc2ncnc(Nc3ccc4c(cnn4Cc4ccccc4)c3)c2cc1OC was tested, and the inhibition was 2.6%. Work on O=C1Nc2ccc(-c3cccnc3)cc2C1=Cc1cc(Br)c(O)c(Br)c1 yielded an inhibition of 63.5%. COc1cc2ncnc(Nc3ccc(C)c(O)c3)c2cc1OC gave an inhibition of 7.48%. Cc1ccc2c(-c3ccnc(Nc4ccc5c(c4)OCCO5)n3)c(-c3ccc(C(F)(F)F)cc3)nn2n1 was tested, and the inhibition was 2%. Cc1ccc2c(-c3ccnc(Nc4cccc(C(F)(F)F)c4)n3)c(-c3ccccc3)nn2n1 gave an inhibition of 2.62%. C[C@@H](Oc1cc(-n2cnc3ccc(OC[C@@H](O)CO)cc32)sc1C(N)=O)c1ccccc1Cl gave an inhibition of 3.71%. CN(C)CCCn1c(-c2nonc2N)nc2cnccc21 gave an inhibition of 8.9%. Work on CN(c1ccc(NC(=O)Nc2ccc(OC(F)(F)F)cc2)cc1)c1ccnc(Nc2cccc(S(N)(=O)=O)c2)n1 yielded an inhibition of 1.5%. O=C1Nc2ccccc2/C1=C/Nc1ccc2[nH]c(=O)[nH]c2c1 was tested, and the inhibition was 23.3%. Cc1ccc2c(c1)/C(=N/Nc1ccc(S(N)(=O)=O)cc1)C(=O)N2 was tested, and the inhibition was 2.94%. With CCCN1CCCC(c2ccc(Nc3nc(Nc4cc(F)ccc4C(N)=O)c4cc[nH]c4n3)c(OC)c2)C1 (stereo not drawn) the inhibition was 82.7%. Nc1nccc(-c2c(-c3ccc(F)cc3)nn3cc(C(F)(F)F)ccc23)n1 showed an inhibition of 16.4%. NS(=O)(=O)c1ccc(-c2cc3ccncc3cc2OCc2ccccc2)cc1 was tested, and the inhibition was 4.84%. Work on NC(=O)c1sc(-n2cnc3ccccc32)cc1OCc1ccccc1Br yielded an inhibition of 4.57%. O=S(=O)(CCOCc1ccc(-c2ccc3ncnc(Nc4ccc(OCc5cccc(F)c5)c(Cl)c4)c3c2)o1)c1ccccc1 gave an inhibition of 1.59%. Nc1ccc(C#Cc2cncnc2Nc2ccc(OCc3cccc(F)c3)c(Cl)c2)cc1 gave an inhibition of 2.99%. ON=C1CCc2cc(-c3nc(C4CCNCC4)[nH]c3-c3ccncc3)ccc21 showed an inhibition of 1.12%.

What follows are compounds tested against Dual specificity tyrosine-phosphorylation-regulated kinase 1B (Homo sapiens) (UniProt Q9Y463). Settings: at 0.1 µM.
Chain of Dual specificity tyrosine-phosphorylation-regulated kinase 1B (Homo sapiens) (Q9Y463 whole entry, looked up): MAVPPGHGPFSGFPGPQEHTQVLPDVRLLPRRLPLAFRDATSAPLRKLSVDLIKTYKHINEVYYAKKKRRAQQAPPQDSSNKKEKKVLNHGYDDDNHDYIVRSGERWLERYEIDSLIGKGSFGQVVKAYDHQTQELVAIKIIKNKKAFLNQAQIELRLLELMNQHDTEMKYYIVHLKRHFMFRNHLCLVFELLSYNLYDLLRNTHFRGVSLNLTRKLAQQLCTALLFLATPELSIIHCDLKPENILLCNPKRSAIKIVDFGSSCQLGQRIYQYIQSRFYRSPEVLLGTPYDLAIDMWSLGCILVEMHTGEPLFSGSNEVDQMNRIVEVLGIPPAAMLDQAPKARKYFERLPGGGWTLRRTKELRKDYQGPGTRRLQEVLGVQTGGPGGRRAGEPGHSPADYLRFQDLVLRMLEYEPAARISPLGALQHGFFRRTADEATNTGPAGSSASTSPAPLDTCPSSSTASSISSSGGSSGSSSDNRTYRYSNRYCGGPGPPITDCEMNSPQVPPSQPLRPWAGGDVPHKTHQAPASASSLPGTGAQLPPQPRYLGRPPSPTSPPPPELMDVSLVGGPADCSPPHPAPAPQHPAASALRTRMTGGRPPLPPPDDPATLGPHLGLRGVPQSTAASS
Cc1ccc(C(=O)NC2CC2)cc1-c1ccc2[nH]ncc2c1 gave an inhibition of 1.19%. In the case of OCc1ccc(-c2nc(-c3ccccn3)c(-c3ccc4c(c3)OCO4)[nH]2)cc1, the inhibition is reported as 0.33%. Work on CC(C)c1ccc2c(c1)NC(=O)/C2=N/Nc1ccc(S(N)(=O)=O)cc1 yielded an inhibition of 3.56%. For CN(C)C(=O)O[C@@H]1CN[C@@H](C#Cc2cc3ncnc(Nc4ccc(OCc5cccc(F)c5)c(Cl)c4)c3s2)C1, the inhibition was 0.23%. COc1cccc(-n2nc(C)c3c(N/N=C(\C)c4ccncc4)ncnc32)c1 gave an inhibition of 1.32%. COC(=O)c1ccc2c(c1)C(=Cc1cc(Br)c(O)c(Br)c1)C(=O)N2 was tested, and the inhibition was 9.22%. With Oc1cccc(-c2nc(-c3ccccc3)[nH]c2-c2ccncc2)c1 the inhibition was 1.25%. NS(=O)(=O)c1ccc(N/N=C2\C(=O)Nc3ccc(Cl)cc32)cc1 gave an inhibition of 0.19%. COC(=O)Nc1nc2cc(Oc3ccc(NC(=O)Nc4cccc(Br)c4)cc3)ccc2[nH]1 showed an inhibition of 0.23%. Work on COC(=O)c1cncc(/C=C/c2c(C)cc(O)cc2C)c1 yielded an inhibition of 0.83%. COc1cc(/C=N/Nc2ncnc3c2cnn3C(C)C)ccc1O was tested, and the inhibition was 0.35%. Work on CCS(=O)(=O)c1ccc(OC)c(Nc2nccc(N(C)c3ccc4c(C)n[nH]c4c3)n2)c1 yielded an inhibition of -0.67%. Work on [O-][S+]1CCN(Cc2ccc(-c3ccc4ncnc(Nc5ccc(OCc6ccccc6)c(Cl)c5)c4c3)o2)CC1 yielded an inhibition of 0.05%. c1ccc(Cc2nc3ccc(Nc4ncnc5ccccc45)cc3[nH]2)cc1 gave an inhibition of 5.37%. Work on CCS(=O)(=O)c1ccc(OC)c(Nc2ncc(-c3cccc(OC)c3)o2)c1 yielded an inhibition of 6.86%. CCn1c(-c2nonc2N)nc2ccc(F)cc21 showed an inhibition of -0.23%. CN(C)c1cc2c(Nc3ccc4c(cnn4Cc4ccccc4)c3)ncnc2cn1 was tested, and the inhibition was 1.02%. COc1cc2ncnc(Nc3ccc4c(cnn4Cc4ccccc4)c3)c2cc1OC gave an inhibition of -2.48%. O=C1Nc2ccc(-c3cccnc3)cc2C1=Cc1cc(Br)c(O)c(Br)c1 was tested, and the inhibition was 9%. In the case of COc1cc2ncnc(Nc3ccc(C)c(O)c3)c2cc1OC, the inhibition is reported as 0.95%. Work on Cc1ccc2c(-c3ccnc(Nc4ccc5c(c4)OCCO5)n3)c(-c3ccc(C(F)(F)F)cc3)nn2n1 yielded an inhibition of -0.58%. Cc1ccc2c(-c3ccnc(Nc4cccc(C(F)(F)F)c4)n3)c(-c3ccccc3)nn2n1 showed an inhibition of 1.3%. C[C@@H](Oc1cc(-n2cnc3ccc(OC[C@@H](O)CO)cc32)sc1C(N)=O)c1ccccc1Cl was tested, and the inhibition was 1.13%. Work on CN(C)CCCn1c(-c2nonc2N)nc2cnccc21 yielded an inhibition of 0.77%. In the case of CN(c1ccc(NC(=O)Nc2ccc(OC(F)(F)F)cc2)cc1)c1ccnc(Nc2cccc(S(N)(=O)=O)c2)n1, the inhibition is reported as -2.14%. Work on O=C1Nc2ccccc2/C1=C/Nc1ccc2[nH]c(=O)[nH]c2c1 yielded an inhibition of 2.68%. Cc1ccc2c(c1)/C(=N/Nc1ccc(S(N)(=O)=O)cc1)C(=O)N2 showed an inhibition of -1.01%. Compound CCCN1CCCC(c2ccc(Nc3nc(Nc4cc(F)ccc4C(N)=O)c4cc[nH]c4n3)c(OC)c2)C1 (stereo not drawn) has an inhibition of 72%. Nc1nccc(-c2c(-c3ccc(F)cc3)nn3cc(C(F)(F)F)ccc23)n1 gave an inhibition of -1.44%. Compound NS(=O)(=O)c1ccc(-c2cc3ccncc3cc2OCc2ccccc2)cc1 has an inhibition of 0.97%. With NC(=O)c1sc(-n2cnc3ccccc32)cc1OCc1ccccc1Br the inhibition was 0.66%. O=S(=O)(CCOCc1ccc(-c2ccc3ncnc(Nc4ccc(OCc5cccc(F)c5)c(Cl)c4)c3c2)o1)c1ccccc1 gave an inhibition of -0.1%. Compound Nc1ccc(C#Cc2cncnc2Nc2ccc(OCc3cccc(F)c3)c(Cl)c2)cc1 has an inhibition of 0.49%. ON=C1CCc2cc(-c3nc(C4CCNCC4)[nH]c3-c3ccncc3)ccc21 gave an inhibition of 0.17%.
